{"source": "PubChem BioAssay (NCATS)", "experiment": "qHTS Assay for Lipid Storage Modulators (AID 1519); on activity change, negative = inhibition: on the % scale 0 is the no-effect control and ±100 the full control effect", "details": "Drosophila S3 cells, BODIPY lipid droplet/cell ratio, laser cytometry, cells loaded with oleic acid", "text": "NIH Molecular Libraries Probe Production Centers Network [MLPCN]\nNIH Chemical Genomics Center [NCGC]\nAssay Submitter (PI): Beller, Mathias; Max-Planck-Institut fur Biophysikalische Chemie\nNCGC Assay Overview: Storing lipids as a reservoir for energy or the anabolism of elementary metabolites is a common feature of probably all cells and is conserved from bacteria to humans. The universal cellular lipid storage organelle is the so-called lipid storage droplet (LD). Although ubiquitous, LDs share a simple structure composed of a hydrophobic core that harbors the storage lipids, which is shielded by a droplet-specific phospholipid monolayer to which proteins are attached. The current model of LD biogenesis involves an incorporation of the lipid core into the membrane leaflets of the endoplasmic reticulum (ER) followed by a subsequent budding-like maturation of a LD, which ultimately pinches off. Once released, LD volume can increase by localized lipogenesis or fusion of existing droplets. Storage lipids are re-mobilized enzymatically by lipase activity. Lipase regulation in the adipocyte is heavily studied and involves multiple components including catecholamine signaling, the LD-associated proteins Perilipin and comparative gene identification-58 (CGI-58) and at least two lipases named hormone sensitive lipase (HSL) and adipocyte triglyceride lipase (ATGL). LD regulation outside of the adipocyte is poorly understood and only few components are known. However, there is an urgent need to learn more about ectopic fat depots as mislocalized storage of lipids, for example in the liver or muscle, is an eminent health problem associated with insulin resistance or the metabolic syndrome. We developed a laser-scanning cytometer assay to enable 1,536-well screening and combined the results of the small molecules screen with an RNAi database based on lipid storage.\nNCGC Assay Protocol Summary:\nWe dispensed 4 uL of cells at 1.25 x 10^6 cells/mL into LoBase Aurora COC 1,536-well plates (black walled, clear bottom) with a bottle-valve solenoid-based dispenser (Aurora) to obtain 5,000 cells/well. Triacsin C (Sigma-Aldrich T-4540), an inhibitor of long-chain fatty acyl CoA synthetase that blocks synthesis of triglycerides, was used as a positive control for lipid under-storage. A total of 23 nL of compound solution of different concentrations were transferred to the assay plates using a Kalypsys pin tool equipped with a 1,536-pin array containing 10-nL slotted pins (FP1S10, 0.457-mm diameter, 50.8 mm long; V&P Scientific). One microliter of oleic acid (400 uM) was added, and the plate was lidded with stainless steel rubber gasket lined lids containing pinholes. […] Fluorescence was detected by excitation of the fluorophores with a 488-nm laser on an Acumen Explorer (TTP Lab Tech). The total intensity in channel 1 (500-530 nm) reflected lipid droplet accumulation. […] The ratio of the total intensity in PMT channel 1 over total intensity of channel 3 was also calculated. Percent activity was computed relative to an internal control (100% inhibited lipid droplet deposition due to the presence of 20 uM Triacsin C), which was added to 32 wells/plate.", "key": {"[1]": {"details": "measured here: cell count channel max response"}, "[2]": {"details": "measured here: lipid channel max response"}}, "note": "Several values for one entry are separate records, joined by “and”; a condition that tells them apart may be missing. Identical values can stand only once. Inconclusive results are not listed. Activity calls are given as the source filed them. The call rests on the fitted dose curve.", "data": [{"smiles": "CCc1cc(C(N)=S)ccn1", "values": [{"measurement": "activity change, negative = inhibition", "setting": "at 25.7 µM (top of the series)", "result": "-2.71% (inactive)"}, {"measurement": "activity change, negative = inhibition", "setting": "at 57.5 µM (top of the series)", "result": "6.15% (inactive)"}, {"measurement": "max response", "setting": "[1]", "result": "-9.37% and 8.92%"}, {"measurement": "max response", "setting": "[2]", "result": "-12.5% and 21.6%"}]}, {"smiles": "N[C@@H](Cc1ccc(O)c(O)c1)C(=O)O", "values": [{"measurement": "activity change, negative = inhibition", "setting": "at 25.7 µM (top of the series)", "result": "-1.67% (inactive)"}, {"measurement": "max response", "setting": "[1]", "result": -2.41, "unit": "%"}, {"measurement": "max response", "setting": "[2]", "result": -4.9, "unit": "%"}]}, {"smiles": "COc1ccc2cc3[n+](cc2c1OC)CCc1cc2c(cc1-3)OCO2", "values": [{"measurement": "activity change, negative = inhibition", "setting": "at 25.7 µM (top of the series)", "result": "-1.57% (inactive)"}, {"measurement": "max response", "setting": "[1]", "result": -13.6, "unit": "%"}, {"measurement": "max response", "setting": "[2]", "result": -12.8, "unit": "%"}]}, {"smiles": "CCn1cc(C(=O)O)c(=O)c2cc(F)c(N3CCNCC3)nc21", "values": [{"measurement": "activity change, negative = inhibition", "setting": "at 25.7 µM (top of the series)", "result": "0.491% (inactive)"}, {"measurement": "activity change, negative = inhibition", "setting": "at 57.5 µM (top of the series)", "result": "8.65% (inactive)"}, {"measurement": "max response", "setting": "[1]", "result": "9.91% and 14.4%"}, {"measurement": "max response", "setting": "[2]", "result": "12.7% and 27.2%"}]}, {"smiles": "COC(=O)Nc1nc2ccc(C(=O)c3ccccc3)cc2[nH]1", "values": [{"measurement": "activity change, negative = inhibition", "setting": "at 25.7 µM (top of the series)", "result": "-15.3% (inactive)"}, {"measurement": "max response", "setting": "[1]", "result": -1.6, "unit": "%"}, {"measurement": "max response", "setting": "[2]", "result": -17.4, "unit": "%"}]}, {"smiles": "Cc1cc(NS(=O)(=O)c2ccc(N)cc2)no1", "values": [{"measurement": "activity change, negative = inhibition", "setting": "at 25.7 µM (top of the series)", "result": "0.06% (inactive)"}, {"measurement": "activity change, negative = inhibition", "setting": "at 57.5 µM (top of the series)", "result": "10.1% (inactive)"}, {"measurement": "max response", "setting": "[1]", "result": "8.41% and 20.8%"}, {"measurement": "max response", "setting": "[2]", "result": "8.63% and 34.6%"}]}, {"smiles": "CC[C@H](NC(C)C)[C@H](O)c1ccc(O)c2[nH]c(=O)ccc12", "values": [{"measurement": "activity change, negative = inhibition", "setting": "at 57.5 µM (top of the series)", "result": "-1.12% (inactive)"}, {"measurement": "max response", "setting": "[1]", "result": -20.9, "unit": "%"}, {"measurement": "max response", "setting": "[2]", "result": -21.9, "unit": "%"}]}, {"smiles": "Nc1nc(N)c2nc(CNc3ccc(C(=O)NC(CCC(=O)O)C(=O)O)cc3)cnc2n1", "note": "(configuration not stated)", "values": [{"measurement": "activity change, negative = inhibition", "setting": "at 57.5 µM (top of the series)", "result": "6.58% (inactive) and 1.3% (inactive)"}, {"measurement": "max response", "setting": "[1]", "result": "6.78% and -3.02%"}, {"measurement": "max response", "setting": "[2]", "result": "18.5% and 0.109%"}]}, {"smiles": "O=S(=O)(c1cccc2cnccc12)N1CCCNCC1", "values": [{"measurement": "activity change, negative = inhibition", "setting": "at 57.5 µM (top of the series)", "result": "-2.33% (inactive)"}, {"measurement": "max response", "setting": "[1]", "result": 9.76, "unit": "%"}, {"measurement": "max response", "setting": "[2]", "result": 6.29, "unit": "%"}]}, {"smiles": "CCN1CCCC1CNC(=O)c1cc(S(N)(=O)=O)ccc1OC", "note": "(configuration not stated)", "values": [{"measurement": "activity change, negative = inhibition", "setting": "at 57.5 µM (top of the series)", "result": "2.89% (inactive)"}, {"measurement": "max response", "setting": "[1]", "result": 2.98, "unit": "%"}, {"measurement": "max response", "setting": "[2]", "result": 5.52, "unit": "%"}]}, {"smiles": "COC(=O)Nc1nc2ccc(Sc3ccccc3)cc2[nH]1", "values": [{"measurement": "activity change, negative = inhibition", "setting": "at 57.5 µM (top of the series)", "result": "4.46% (inactive)"}, {"measurement": "max response", "setting": "[1]", "result": -3.56, "unit": "%"}, {"measurement": "max response", "setting": "[2]", "result": 3.98, "unit": "%"}]}, {"smiles": "O=S(=O)(O)CCS", "values": [{"measurement": "activity change, negative = inhibition", "setting": "at 57.5 µM (top of the series)", "result": "4.92% (inactive)"}, {"measurement": "max response", "setting": "[1]", "result": 14.6, "unit": "%"}, {"measurement": "max response", "setting": "[2]", "result": 25.1, "unit": "%"}]}, {"smiles": "CC(C)(C)NC(=O)[C@H]1CC[C@H]2[C@@H]3CC[C@H]4NC(=O)C=C[C@]4(C)[C@H]3CC[C@]12C", "values": [{"measurement": "activity change, negative = inhibition", "setting": "at 57.5 µM (top of the series)", "result": "-0.33% (inactive)"}, {"measurement": "max response", "setting": "[1]", "result": -43.7, "unit": "%"}, {"measurement": "max response", "setting": "[2]", "result": -42.5, "unit": "%"}]}]}
